IDE inh – cellular human IDE inhibition. P14735. HEK cells, FAbetaB cleavage, fluorescence polarization. inhibition, % at 5.59 µM. 0.41% of 320,000 active;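 active = percent inhibition above the average of all tested compounds plus 3 SD, set per screening campaign, cut at about 16% in these data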;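 also: IDE supplied by intact live HEK cells; FP after avidin binding of uncleaved biotin substrate so inhibition keeps polarization high; 0% = DMSO wells and 100% = 60 µM reference IDE inhibitor Ii1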
Target sequence (P14735 whole entry, looked up): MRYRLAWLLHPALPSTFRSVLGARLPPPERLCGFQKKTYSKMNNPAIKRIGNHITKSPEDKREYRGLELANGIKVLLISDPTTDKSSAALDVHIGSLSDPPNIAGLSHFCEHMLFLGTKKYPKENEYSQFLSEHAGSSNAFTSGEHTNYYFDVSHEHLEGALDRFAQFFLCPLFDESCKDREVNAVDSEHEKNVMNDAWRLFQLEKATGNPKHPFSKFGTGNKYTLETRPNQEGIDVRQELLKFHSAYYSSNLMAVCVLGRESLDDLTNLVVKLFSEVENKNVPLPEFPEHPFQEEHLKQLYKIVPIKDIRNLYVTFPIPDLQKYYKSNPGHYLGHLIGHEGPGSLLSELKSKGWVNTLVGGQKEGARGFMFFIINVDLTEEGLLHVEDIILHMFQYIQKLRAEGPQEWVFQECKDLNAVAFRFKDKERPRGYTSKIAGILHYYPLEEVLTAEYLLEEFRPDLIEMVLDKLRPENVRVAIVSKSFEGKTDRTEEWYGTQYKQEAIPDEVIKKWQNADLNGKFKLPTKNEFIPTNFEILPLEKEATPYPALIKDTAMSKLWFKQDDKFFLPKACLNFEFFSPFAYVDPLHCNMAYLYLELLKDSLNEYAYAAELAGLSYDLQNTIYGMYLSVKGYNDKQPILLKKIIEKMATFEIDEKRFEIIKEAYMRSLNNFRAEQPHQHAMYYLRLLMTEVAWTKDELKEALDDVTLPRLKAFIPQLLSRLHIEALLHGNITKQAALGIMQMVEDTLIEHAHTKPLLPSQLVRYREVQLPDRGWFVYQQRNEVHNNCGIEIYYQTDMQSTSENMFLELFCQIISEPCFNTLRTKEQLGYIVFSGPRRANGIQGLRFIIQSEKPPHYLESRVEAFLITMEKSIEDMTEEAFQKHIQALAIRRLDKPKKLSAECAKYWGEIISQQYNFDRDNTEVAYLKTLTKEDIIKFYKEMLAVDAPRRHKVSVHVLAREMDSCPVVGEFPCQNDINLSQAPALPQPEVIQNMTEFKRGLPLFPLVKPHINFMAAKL
IDE act – boosts human insulin-degrading enzyme activity in HEK cells. P14735. FAbeta-B cleavage, fluorescence polarization; 0% vehicle, 100% cell-free pure enzyme wells. activation, % at 5.96 µM. 0.073% of 340,000 active. AID 493087;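 active = activation above the mean of all tested compounds plus 3 SD, set per screening campaign, cut at about 17% in these data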
PP1 counter – counter-screen for PP5 inhibitors: inhibitors of human PP1-alpha | P62136 | purified PP1alpha, OMFP fluorescence | 0.9% of 320,000 active | inhibition, % at 6.7 µM;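 active = inhibition above the mean inhibition of all tested compounds plus 3 SD, computed separately for each screening campaign, cut at about 15% in these data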
SKKanGAS inh – blocks kanamycin growth of S. pyogenes SKKanGAS strain. BacTiter-Glo, 6 h. inhibition, % at 7.5 µM. 1.3% of 300,000 active. AID 1662;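 active = mean replicate score, as percent of positive control median, at least 50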;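 also: strain carries kanamycin resistance gene driven by streptokinase promoter and grows in 40 µg/ml kanamycin; loss of luminescence reflects streptokinase promoter inhibition or plain growth inhibition; 0% = median of DMSO wells and 100% = positive control at its reference dose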
PP5 primary – blocks human protein phosphatase 5 activity | 0.18% of 320,000 active | P53041 | inhibition, % at 6.7 µM | AID 1987 | purified PP5c, OMFP substrate fluorescence;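 active = inhibition above the campaign's mean inhibition across all tested compounds plus 3 SD, cut at about 9.5% in these data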;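 also: 0% = DMSO only and 100% = 100 µM cantharidin control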
Granule exo inh – lytic granule exocytosis inhibition; 0.66% of 360,000 active; TALL-104 LAMP-1 surface exposure, flow cytometry; cells stimulated with thapsigargin and PMA; inhibition, % at 10 µM; AID 651702;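 active = inhibition above about 55%, limit read from the data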
An asterisk follows results filed as active; . = not tested or not shown. Rows were chosen to be rich in hits. Some 2.8% of all compounds tested hit in one or more screens of this group.

SMILES	IDE inh	IDE act	PP1 counter	SKKanGAS inh	PP5 primary	Granule exo inh
COc1ccc(CC(=O)NCC2CCCN(Cc3cccc(SC)c3)C2)cc1 (centres undefined)	2	1	-4	-2	6	48
CCOC(=O)N1CCN(C(=O)CSc2nc3c([nH]c4ccccc43)c(=O)n2CC)CC1	0	3	0	-1	1	4
CN1CCS/C1=C\C=C1/SC(=S)N(CC(=O)O)C1=O	.	-101	.	-6	.	-1
CCc1noc(C)c1C(=O)OCC(=O)NC(=O)c1ccccc1	5	4	-2	50*	2	-1
COc1ccc(CCC(=O)NCCNC(=O)CCc2ccc(OC)cc2)cc1	-8	2	-2	-3	2	2
Cc1nc2ccc([N+](=O)[O-])cc2nc1C	1	-1	6	-14	0	10
COc1ccccc1-n1c(=O)c(C#N)c(-c2ccc([N+](=O)[O-])cc2)c2cc(C(=O)c3cc(F)ccc3O)cnc21	4	3	0	15	5	-1
NC(=O)CC(NC(=O)Cc1cccc2ccccc12)c1ccc(NC2CCCC2)c([N+](=O)[O-])c1 (centres undefined)	.	1	.	.	.	-6
COCc1nnc(SCC(=O)NCc2ccccc2)n1-c1ccccc1	1	-1	-3	4	0	-1
CC(C)C(C(=O)Nc1nccs1)c1ccc(Cl)cc1 (centres undefined)	4	2	2	60*	3	-2
Cc1cccc(C(=O)CC(=O)c2cc(Cl)ccc2O)c1	-2	-4	4	94*	0	-1
O=C(N/N=C/c1ccccc1)c1c(O)c2ccccc2[nH]c1=O	5	1	2	20	1	4
CCOc1ccccc1NC(=O)NC(C)c1ccncc1 (centres undefined)	2	3	-2	-4	2	-4
COc1cc(NC(=O)COC(=O)Cc2ccsc2)cc(OC)c1	8	0	6	.	1	-8
CCOc1ccc(Oc2ccc(NS(=O)(=O)c3cc(C(=O)O)ccc3Cl)cc2)cc1	6	-4	6	.	6	-7
O=C(CN1C(=O)COc2ccc(S(=O)(=O)N3CCCC3)cc21)NCc1ccccn1	1	19*	-6	-10	0	-2
CCCCNC(=O)C1C(c2ccc(C(F)(F)F)cc2)=Nc2ccccc2N1C(=O)c1cccc2ccccc12 (centres undefined)	.	.	.	.	.	2
CCc1sc(C(=O)Nc2nccs2)cc1C	1	-1	4	59*	0	2
Cc1nn(C(C)C(=O)NCc2ccccc2Cl)c(=O)c2c1sc1ccccc12 (centres undefined)	-5	-1	2	22	0	82*
CCC1OC(=O)C(C)C(OC2C[C@@](C)(OC)C(O)C(C)O2)C(C)C(O[C@@H]2OC(C)CC(N(C)C)C2O)[C@](C)(O)CC(C)C(=NOCOCCOC)C(C)C(O)[C@]1(C)O (some centres undefined)	-4	8	0	.	0	1
CCCCc1ccc(N/C(N)=N/c2nc(C)cc(C)n2)cc1	-6	.	6	3	-1	0
Cc1cc(C)cc(NC(=S)Nc2ccc(Cl)c(Cl)c2)c1	3	0	-1	70*	2	-1
Cc1cc(N2C(=O)C(O)=C(C(=O)c3cc4ccccc4o3)C2c2cccc(Br)c2)no1 (centres undefined)	-3	-6	37*	2	4	-14
CC1=CC2C(C(O)CC3(C)C2CC(C)C32OCOC23COCO3)C2(C)C/C(=C\O)C(=O)C=C12 (centres undefined)	.	-2	.	.	.	72*
Cc1ccc(C)c(N2C(=O)c3ccc(C(=O)Nc4ccccn4)cc3C2=O)c1	.	.	.	.	.	-2
SMILES	IDE inh	IDE act	PP1 counter	SKKanGAS inh	PP5 primary	Granule exo inh
COc1cc2nc(=S)n3[nH]c(COc4ccccc4C)nc3c2cc1OC	1	2	-3	64*	2	-3
Cc1cccc(C(C)C)c1NC(=O)c1ccc(COc2ccc3c(C)cc(=O)oc3c2)cc1	1	-1	17*	4	4	1
CC(=O)O[C@H]1C[C@@]2(C)[C@@H](C[C@@H](O)[C@H]3[C@@]4(C)CC[C@@H](O)[C@@H](C)[C@@H]4CC[C@@]32C)/C1=C(\CCC=C(C)C)C(=O)O	9	3	1	109*	4	0
Fc1ccc(N2CCN(Cc3cn[nH]c3-c3ccccc3)CC2)cc1	-3	-2	-3	52*	-3	-7
Oc1c(C(Nc2nccs2)c2ccc(C(F)(F)F)cc2)ccc2cccnc12 (centres undefined)	.	-17	.	91*	.	1
COc1ccc(OC)c(NC(=O)c2ccc3c(=O)n(CCc4ccccc4)c(=S)[nH]c3c2)c1	-2	3	2	-4	0	42
CCC1CCCCN1c1cc(C)nc2cc(-c3cccc(C)c3)nn12 (centres undefined)	-1	5	8	57*	4	12
O=C(NC(=S)N1CCN(c2nc(-c3ccccc3)cs2)CC1)c1cncc(Br)c1	7	-2	11	77*	-1	2
COc1ccc(/C=C/C(=O)NC(=S)NNC(=O)c2cc(OC)c(OC)c(OC)c2)cc1	2	4	6	101*	2	-3
Cc1ccc(NC(=O)C(C)Sc2nnc(-c3cccnc3)o2)cc1 (centres undefined)	-4	4	-1	13	0	-1
CCOc1cc(/C=N/NC(=O)C(=O)Nc2cc(Cl)ccc2C)ccc1O	-2	2	-3	-10	1	3
COc1ccc(/C=C/c2nc3ccccc3n2C)cc1	-2	2	-8	66*	1	-1
O=C(Oc1ccc[nH]c1=O)C1CC1	.	.	.	.	.	4
Cc1ccc(C(=O)N/C(=C\c2ccc(-c3ccccc3[N+](=O)[O-])o2)C(=O)NCCCN2CCOCC2)cc1	1	4	0	18	2	91*
Cc1cc(C)nc(NC(=NCCc2c[nH]c3ccccc23)NC(=O)c2ccco2)n1	3	2	-2	37	-1	95*
Nc1nc(-c2ccco2)c(-c2ccco2)s1	7	-1	3	-5	0	10
Cn1ncc(Br)c1C(=O)N1CCCCCC1	-4	-3	-3	-2	1	3
Cc1cc(-c2csc(N)n2)c(C)n1-c1ccc(Cl)c(Cl)c1	-1	2	17*	4	-3	3
O=S(=O)(/C(=C\c1ccc(C(F)(F)F)cc1)c1nc2ccccc2[nH]1)c1ccccc1	.	0	.	.	.	70*
O=C(Nc1ccc(N2CCOCC2)cc1)c1ccc(COc2ccccc2)cc1	7	4	16*	-2	1	5
CN(C)NC(=S)NC1CC2CCC1C2 (centres undefined)	-2	-3	0	4	-2	-2
CCCn1c2ccccc2c2cnn(CC(=O)NCCOC)c(=O)c21	.	0	.	-2	.	-4
C[C@@H]1CC[C@]2(C(=O)O)CC[C@]3(C)C(=CCC4[C@@]5(C)CC[C@H](O)[C@@](C)(C(=O)O)C5CC[C@]43C)C2[C@]1(C)O (some centres undefined)	3	5	.	.	.	-14
O=C(NC(=S)Nc1cccc(S(=O)(=O)NC2=NCCC2)c1)c1cc(-c2ccco2)nc2ccccc12	6	-8	9	11	2	-1
O=C1CCC(=O)N1CCC(c1ccc(F)cc1)c1ccco1 (centres undefined)	-2	1	1	-1	1	0

Assay outcomes (PubChem BioAssay)
